Test results taken from the supplement of paper PMC10646978.
± gives the standard deviation.

How the values were obtained:
Settings in all cases: modulator concentration 10 µM
[1] = test system: RAW-Dual (murine macrophage reporter line); test: NF-kB reporter (SEAP) activity fold change vs agonist alone; higher = enhanced NF-kB activity
Procedure, shortened: (§1)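 Overnight stimulation with a PRR agonist followed pre-incubation for 1 hour at 37 °C with compound at 10 μM final. This was done in RAW-Dual murine macrophage reporter cells seeded at 50 000 per well in 384-well plates. NF-κB (SEAP, QUANTI-Blue absorbance at 620 nm) and IRF (Lucia luciferase, QUANTI-Luc luminescence) were read from the supernatant. Each reporter's fold change relative to the mean agonist-only control on the same plate was averaged over replicate plates.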

[2] = test system: RAW-Dual (murine macrophage reporter line); test: IRF reporter (Lucia luciferase) activity fold change vs agonist alone; higher = enhanced IRF activity
Procedure, shortened: as §1

[3] = test system: RAW-Dual (murine macrophage reporter line); test: viability score (confluency relative to resting cells, overnight) (fraction); higher = more viable, active = viable (0.7 or more)
Procedure, shortened: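 Compound was added at a final 10 μM to RAW-Dual macrophages in 384-well plates and left overnight. Confluency was imaged with IncuCyte, and two masks were generated in IncuCyte software over all imaged wells. Each viability score is confluency relative to resting cells, and a compound met the cutoff only when both masks were above 70% of resting cells.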

[4] = agonist: CpG ODN 1826 0.5 ug/mL

Structure (SMILES)	NF-kB reporter [1, 4]	NF-kB reporter ([1]; agonist: LPS 0.1 ug/mL)	NF-kB reporter ([1]; agonist: MPLA […])	IRF reporter ([2]; agonist: 3'3'-cGAMP 10 ug/mL)	IRF reporter ([2]; agonist: LPS 0.1 ug/mL)	IRF reporter ([2]; agonist: MPLA […])	viability score [3]
CCN(CC)c1ccc(C=C(C#N)c2n[nH]c(N)c2C#N)c(OC)c1	1.43 ± 0.16	0.885 ± 0.095	0.976 ± 0.092	0.577 ± 0.036	0.865 ± 0.12	1.18 ± 0.15	1.02 (active)
CCC(C(=O)Nc1cc(Cl)cc(Cl)c1)c1ccccc1 (configuration not stated)	0.851 ± 0.05	1.16 ± 0.098	1.11 ± 0.045	1.09 ± 0.083	1.11 ± 0.062	0.97 ± 0.12	0.991 (active)
CC1c2cccc(O)c2C(=O)C2=C(O)C3(O)C(=O)C(C(N)=O)=C(O)C(N(C)C)C3C(O)C21.Cl (configuration not stated)	1.34 ± 0.32	1.15 ± 0.058	1.04 ± 0.074	0.795 ± 0.041	1.14 ± 0.15	1.02 ± 0.12	0.992 (active)
O=c1c2c([nH]c3c(-c4cccc5ccccc45)cnn13)CCCC2	1.02 ± 0.095	1.07 ± 0.067	0.913 ± 0.062	0.987 ± 0.027	1.47 ± 0.23	1.09 ± 0.2	1.01 (active)
CCOc1ccc(N=Cc2c(Nc3ccc(OCC)cc3)nc3ccccn3c2=O)cc1	1.17 ± 0.13	0.984 ± 0.13	1.19 ± 0.17	0.855 ± 0.051	1.23 ± 0.14	1.41 ± 0.23	1.04 (active)
CCCC(=O)Nc1ncnc2c1ncn2[C@@H]1O[C@@H]2OP(=O)([O-])OC[C@H]2[C@H]1OC(=O)CCC [Prestw-813]	1.27 ± 0.12	1.14 ± 0.079	1.14 ± 0.12	0.991 ± 0.056	1.41 ± 0.14	1.21 ± 0.16	1 (active)
O=C1C(O)=C(c2ccc([N+](=O)[O-])cc2)C(=O)c2ccccc21	0.967 ± 0.065	1.02 ± 0.1	0.905 ± 0.079	0.969 ± 0.038	1.53 ± 0.13	1.28 ± 0.23	1 (active)
COc1ccc(C(=O)NCc2ccc(OCCN(C)C)cc2)cc1OC.Cl	0.988 ± 0.15	1.05 ± 0.079	0.925 ± 0.059	0.88 ± 0.027	1.21 ± 0.1	1.08 ± 0.085	0.994 (active)
CC1=NN(c2ccc(Cl)cc2)C(=O)C1=Cc1c(C)nn(-c2ccc(C)cc2C)c1O	1.01 ± 0.13	0.866 ± 0.097	0.944 ± 0.051	0.891 ± 0.031	1.06 ± 0.085	1.15 ± 0.17	0.998 (active)
COC(=O)C1=C(C)NC(C)=C(C(=O)OCCN2CCN(C(c3ccccc3)c3ccccc3)CC2)C1c1cccc([N+](=O)[O-])c1.Cl.Cl (configuration not stated)	0.241 ± 0.082	0.588 ± 0.22	0.799 ± 0.051	0.132 ± 0.008	0.888 ± 0.27	1.32 ± 0.18	0.975 (active)
COc1cc2ncnc(Nc3ccc(F)c(Cl)c3)c2cc1NC(=O)/C=C/CN1CCCCC1	0.666 ± 0.32	0.936 ± 0.083	0.989 ± 0.081	0.486 ± 0.026	0.958 ± 0.2	0.861 ± 0.22	0.988 (active)
Cc1c(OCc2ccc(Cl)cc2)ccc2c(C(F)(F)F)cc(=O)oc12	0.758 ± 0.059	0.94 ± 0.048	1.11 ± 0.17	0.802 ± 0.042	1.06 ± 0.062	1.07 ± 0.094	1.02 (active)
CC1(C)C(=O)C2CC3(O)C4=CC(=O)OC(c5ccoc5)C4(C)CCC3C(C)(C2=O)C1CC(=O)O (configuration not stated)	0.99 ± 0.056	1.04 ± 0.064	1.01 ± 0.081	0.997 ± 0.035	1.51 ± 0.13	1.25 ± 0.14	0.996 (active)
CCCCCCCCCCCCCCCCOc1nc2ccc(C)cc2c(=O)o1	1.1 ± 0.32	1.09 ± 0.057	0.961 ± 0.13	0.921 ± 0.034	1.27 ± 0.15	1.08 ± 0.23	1 (active)
Cc1ccc(OCCOc2ncnc3ccccc23)c(Cl)c1	1.02 ± 0.11	1.02 ± 0.078	1.23 ± 0.049	0.916 ± 0.094	1 ± 0.12	0.875 ± 0.18	1 (active)
C=CCN1C(=O)C(=C2C(=O)N(Cc3ccccc3F)c3ccccc32)SC1=S	1.09 ± 0.1	1.02 ± 0.079	1.01 ± 0.062	0.904 ± 0.039	1.37 ± 0.18	1.13 ± 0.19	1.01 (active)
N#CC1=C(NC(=S)NC(=O)c2ccccc2)c2ccccc2CC12CCCC2	0.535 ± 0.03	0.918 ± 0.07	0.717 ± 0.042	0.792 ± 0.033	1.63 ± 0.1	1.26 ± 0.2	0.982 (active)
CCOC(=O)C1=C(C)NC(C)=C(C(=O)OC)C1c1ccc(C)cc1 (configuration not stated)	0.782 ± 0.069	0.743 ± 0.062	1.2 ± 0.046	0.815 ± 0.13	0.914 ± 0.039	1.34 ± 0.087	0.935 (active)
CC[C@@H]1C(=O)N(C)c2cnc(Nc3ccc(C(=O)N[C@H]4CC[C@H](N5CCN(CC6CC6)CC5)CC4)cc3OC)nc2N1C(C)C	0.553 ± 0.077	1.22 ± 0.31	4.21 ± 0.23	0.0547 ± 0.0068	0.0624 ± 0.0084	0.138 ± 0.012	0.018 (inactive)
CC(=NN1CCN(Cc2cccc3ccccc23)CC1)c1ccc(Cl)cc1	0.9 ± 0.086	1.06 ± 0.077	1.01 ± 0.086	1 ± 0.068	1.19 ± 0.13	0.992 ± 0.12	1.01 (active)
CCCCc1c(C)nc(NN=C(C)c2cccc([N+](=O)[O-])c2)nc1O	0.954 ± 0.081	0.941 ± 0.092	1.11 ± 0.1	0.912 ± 0.032	1.12 ± 0.15	1.18 ± 0.19	1.01 (active)
CN1CCN(CC(O)Cn2c3ccccc3c3ccccc32)CC1.O=C(O)C(=O)O (configuration not stated)	0.964 ± 0.074	0.946 ± 0.1	0.983 ± 0.093	0.609 ± 0.02	1.39 ± 0.19	1.45 ± 0.23	1.01 (active)
COc1ccc(C)c2sc(=NC(=O)c3ccccc3)n(C)c12	1.16 ± 0.11	1.17 ± 0.06	2.25 ± 0.073	0.904 ± 0.05	0.969 ± 0.15	2.01 ± 0.31	0.99 (active)
O=C(CSc1ccc2nc(-c3ccccc3)cn2n1)Nc1ccc(Br)cc1	0.931 ± 0.2	0.957 ± 0.077	0.995 ± 0.15	0.624 ± 0.017	1.21 ± 0.25	1.31 ± 0.23	0.988 (active)
CCOc1ccc(N2CCN(CC(=O)O)C2=O)cc1	1.15 ± 0.32	1.06 ± 0.11	1.02 ± 0.1	0.917 ± 0.063	0.968 ± 0.12	1.15 ± 0.21	0.997 (active)
O=C1CSC(=S)N1c1ccc(Cl)cc1	0.606 ± 0.049	0.665 ± 0.077	0.854 ± 0.059	0.389 ± 0.059	0.673 ± 0.03	0.869 ± 0.11	0.988 (active)
